An excerpt weighted towards active compounds, which were near 19% of everything screened.
TDP1 block: blocks human tyrosyl-DNA phosphodiesterase 1 | Q9NUW8 | recombinant TDP1, AlphaScreen DNA substrate cleavage | Potency, µM (titrated, usually from 130 µM), usual class: inhibitors | 350,000 compounds, 0.28% hits | AID 485290; note: nearly all actives have a fitted effect of over 40% in size
Target sequence (Q9NUW8 whole entry, looked up): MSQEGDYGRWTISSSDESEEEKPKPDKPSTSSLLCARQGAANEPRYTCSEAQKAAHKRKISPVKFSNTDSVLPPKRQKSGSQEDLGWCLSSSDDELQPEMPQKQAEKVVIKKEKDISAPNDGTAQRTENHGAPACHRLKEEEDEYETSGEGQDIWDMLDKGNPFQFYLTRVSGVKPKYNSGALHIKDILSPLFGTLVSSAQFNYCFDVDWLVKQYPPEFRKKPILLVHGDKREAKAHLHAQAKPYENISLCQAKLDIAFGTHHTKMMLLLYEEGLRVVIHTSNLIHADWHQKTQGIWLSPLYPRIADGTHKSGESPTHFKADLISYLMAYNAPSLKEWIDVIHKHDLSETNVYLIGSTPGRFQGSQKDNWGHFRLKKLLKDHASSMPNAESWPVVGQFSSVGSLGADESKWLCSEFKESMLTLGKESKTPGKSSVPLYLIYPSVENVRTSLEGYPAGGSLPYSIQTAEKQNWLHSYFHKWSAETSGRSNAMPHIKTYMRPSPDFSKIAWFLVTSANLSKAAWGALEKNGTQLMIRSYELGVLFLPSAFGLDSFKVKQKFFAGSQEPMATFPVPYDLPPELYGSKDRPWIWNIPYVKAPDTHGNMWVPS
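Compounds were preincubated with Tdp1 (1 nM final) for 15 min at room temperature before substrate (15 nM final) started a 5 min reaction; beads (10 ug/ml final) were then added for 10 min before AlphaScreen detection.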
TGFb inhibitor: TGF-b pathway inhibition. 410,000 compounds, 1.2% hits. AID 588855. Potency, µM (series often up to 46.1 µM), hits mostly inhibitors. HepG2 CAGA-GFP TGF-b/SMAD3 reporter, GFP fluorescence, 18 h; TGF-beta stimulated, 500 pg/mL final; note: nearly all actives have a fitted effect of over 65% in size
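Read-out: total well GFP (ex488/em500-530) summed from mean per-cell fluorescence. Cells: HEPG2 CAGA-GFP, 1% FBS DMEM, 18 h at 37 degrees C with 500 pg/mL final TGF-beta. Unstimulated wells served as the full-inhibition control; stimulated DMSO wells = 0%.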
TDP1 cell noCPT: qHTS for Inhibitors of human tyrosyl-DNA phosphodiesterase 1 (TDP1): qHTS in cells in absence of CPT. DT40 Tdp1-/- hTDP1 cells, no CPT, ATP luminescence, 48 h. Potency, µM (series often up to 46.2 µM), actives largely listed as inhibitors. 420,000 compounds, 15% hits. AID 686978, 2013; note: nearly all actives have a fitted effect of over 55% in size
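Chicken DT40 Tdp1-/- cells complemented with human TDP1, screened without camptothecin (DMSO vehicle only), 400 cells/well. Compounds pin-transferred, cells incubated at 37 °C for at least 48 hr. Growth read as ATP-dependent luminescence (CellTiter-Glo, 30 min at RT).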
HepG2 viability: kills HepG2 cells in TGF-b inhibitor counter-screen; HepG2 CAGA-GFP viability, ATP luminescence, 18 h; Potency, µM (series often up to 46.1 µM), hits mostly cytotoxic; 410,000 compounds, 0.76% hits; AID 588856
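CellTiter-Glo luminescence gave cytotoxicity after 18 hours at 37 degrees C. The cells were HepG2 CAGA-GFP in 1% FBS DMEM, stimulated with 500 pg/mL TGF-beta after compound addition. %Activity was normalised to no-cell wells (complete cell-killing) and DMSO (no toxicity), and curves were fitted and classified.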
TDP1 cell CPT: growth inhibition of DT40 Tdp1-/-;hTDP1 cells with camptothecin (screen for TDP1 inhibitors); 420,000 compounds, 12% hits; chicken DT40 Tdp1-/-;hTDP1 cells + 20 nM CPT, ATP luminescence, 48 h; AID 686979; Potency, µM (series often up to 46.2 µM), usual class: inhibitors; note: nearly all actives have a fitted effect of over 55% in size
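Chicken DT40 Tdp1-/- cells stably complemented with human TDP1 were seeded at 400 cells/well in medium containing 20 nM camptothecin, exposed to pin-transferred compounds, and grown at 37 °C for at least 48 hr. Viability was read as ATP luminescence.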
IL1B secr inh: blocks inflammasome-driven IL-1 beta release; AID 743279; activity change, % at 57.5 µM; THP-1 LPS/ATP IL-1B secretion, AlphaLISA, 16 h; stronger effect = lower value; 360,000 compounds, 4.7% hits; in the data active = activity change below about -50%; inconclusive = mostly about -30% to -49%
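THP-1 cells pretreated 1 hr with compounds (up to 57.5 uM final), then stimulated with LPS (250 ng/mL final) plus ATP (1.25 mM final); secreted IL-1B measured by AlphaLISA after 16 hr, decreased signal indicating inhibition.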
Numbers stand for hits; . = inactive; ? = inconclusive; / = no result shown; [ ] = dose if it differs, or a comment. Unless noted, calls come from the whole dose curve; as a rule, active = well fitted curve in the direction sought with a large enough effect; inconclusive = small, poorly fitted or top-dose-only effect, or another doubt; inactive = no such curve, though single readings can be large; an effect the other way counts as inactive or inconclusive.

SMILES | TDP1 block | TGFb inhibitor | TDP1 cell noCPT | HepG2 viability | TDP1 cell CPT | IL1B secr inh
O=C(c1ccco1)N1CCc2[nH]nc(-c3ccc(Cl)cc3)c2C1 | . | . | . | . | . | -72.0
CN(C)CCOC1c2ccccc2C=Cc2ccccc21 | / | . | . | . | . | .
CS(=O)(=O)c1ccc(Nc2nc(C(N)c3ccccc3Cl)cs2)cc1 (stereo not given) | / | ? | ? | . | ? | .
COc1ccc(CNc2cc(-c3cccnc3)ncn2)c(OC)c1 | / | / | . | / | ? | /
COc1ccccc1Oc1ccc(S(=O)(=O)NCc2ccccn2)cc1 | . | . | 14.1µM | . | ? | .
Cn1c(CCCNC(=O)c2ccccc2)nc2ccccc21 | . | . | . | . | . | .
O=C(CSc1ccccn1)Nc1ccc(F)c([N+](=O)[O-])c1 | . | . | ? | . | ? | -76
O=C(Nc1nccs1)c1cc(-c2ccncc2)nc2ccccc12 | . | . | ? | . | . | .
COc1cccc2ccc(/C=C/c3ccc4c(c3)OCO4)nc12 | . | . | ? | . | ? | /
Cc1ccccc1CNC(=O)c1ccc(Cn2c(SCc3ccccc3)nc3cccnc32)cc1 | . | . | ? | . | ? | /
CCOC(=O)c1c(NC(=O)C[n+]2ccc(Cc3ccccc3)cc2)sc(C)c1C | . | . | 6.5µM | . | 12µM | -74
CN(C)c1ccc(C2Nc3cccc4cccc(c34)N2)cc1 | / | . | 23µM | . | ? | .
COc1ccc([C@H]2CC(=O)C=C(C#CC(C)(C)C)C2)cc1 | . | . | ? | . | ? | .
Cc1c(OCC(=O)C(C)(C)C)ccc2c3c(c(=O)oc12)CCCC3 | / | . | 16µM | . | ? | .
Cc1noc2ncnc(N3CCN(c4ccccc4F)CC3)c12 | . | . | 23µM | . | 21µM | /
CCn1c(C)nnc1SCC(=O)Nc1ccc(OC)cc1 | / | . | . | 6.3µM | . | .
COC(=O)c1sc2ccccc2c1NC(=O)c1ccc(S(=O)(=O)N2CC(C)CC(C)C2)cc1 (stereo not given) | . | . | 18µM | . | 21µM | .
CC(=O)N1CCC2(CC1)CN(c1cccc(-c3ccccc3)c1)C2 | / | / | ? | / | . | /
COC(=O)c1ccc(NC(=O)CN(c2cccc(C(F)(F)F)c2)S(C)(=O)=O)cc1 | . | . | 4.6µM | . | 23µM | /
CCC1CCCCN1S(=O)(=O)c1ccc(C(=O)Nc2nnc(-c3cccs3)o2)cc1 (stereo not given) | . | ? | 6.31µM | . | 6.31µM | .
O=c1[nH]c(SCc2ccc(Cl)cc2)nc2ccccc12 | . | . | . | . | . | .
Cc1cc(=O)c2ccccc2n1CC(=O)NCc1ccccc1 | . | ? | ? | . | 18µM | .
COc1ccccc1CN1C[C@@H]2C[C@@H](C3=Cc4cccc(OC)c4OC3)N3CCC[C@@]23C1=O | / | . | ? | . | ? | .
Clc1nc(Nc2ccc(N3CCOCC3)cc2)c2ccccc2n1 | . | . | ? | . | ? | -64.2
C/C(=N\NC(=O)c1ccn(C)n1)c1ccc(NC(=O)C2CCCC2)cc1 | . | . | 18µM | . | . | .
SMILES | TDP1 block | TGFb inhibitor | TDP1 cell noCPT | HepG2 viability | TDP1 cell CPT | IL1B secr inh
CC1(C)Cc2c(c(-c3ccco3)nc3sc4c(NCC5CCCO5)ncnc4c23)CO1 (stereo not given) | . | . | 21µM | . | 18µM | .
CN1CCC(N(C)C(=O)c2ccc(Cl)c(S(=O)(=O)N3CCOCC3)c2)CC1 | . | . | . | . | . | .
COc1ccccc1N1CCN(c2ncc3c(n2)CCN(Cc2ccc(C)s2)C3)CC1 | . | . | ? | . | ? | /
CCCCN(CC)C(=O)c1cc2cc3ccc(OC)cc3nc2o1 | . | . | ? | . | ? | ?
CCc1ccc(NC(=O)C(=O)NNC(=O)c2ccc(OC)cc2)cc1 | . | . | ? | . | ? | .
CN(C)c1ccc(/C=C/c2cc3ccccc3cn2)cc1 | / | 11.2µM | 0.447µM | . | 0.447µM | /
CC1CC(C)CN(C(=S)NC2CCCCC2)C1 (stereo not given) | . | . | 26µM | . | ? | .
CC(C)CN(C(=O)COC(=O)C12CC3CC(CC(C3)C1)C2)c1c(N)n(Cc2ccccc2)c(=O)[nH]c1=O | . | . | 10µM | . | ? | .
CC1CCc2onc(C(=O)O)c2C1 (stereo not given) | . | . | . | . | . | .
CC(=O)NCCc1nc2ccccc2n1CCCCOc1ccc(Cl)cc1 | . | ? | 14.6µM | . | 20.6µM | /
CCc1ccc2c(c1)c(=O)c(S(=O)(=O)c1ccccc1)cn2CC(=O)Nc1cc(C)ccc1C | . | . | . | . | . | /
O=C(Nc1cnc(N2CCN(c3ccccc3)CC2)c(C(=O)O)c1)c1cccs1 | / | . | . | . | . | /
COc1ccc(C(=O)Nc2ccccc2C(=O)N2CCOCC2)cc1 | . | . | . | . | . | .
Nc1nc(SCc2ccc(Cl)cc2Cl)c2ncn(C3OC(CO)C(O)C3O)c2n1 (stereo not given) | / | . | . | . | . | .
CC(=O)Nc1ccc(/C=C(\C#N)C(=O)NC2CCCCC2)cc1 | . | . | ? | . | . | -85.5
O=C(CC1N=C2c3ccccc3N=C(SCc3ccc(F)cc3)N2C1=O)NC1CCCCC1 (stereo not given) | . | ? | 16.4µM | . | ? | /
COc1cc2c(cc1OC)C(COc1ccc3c(C)cc(=O)oc3c1)N(C(=O)c1ccc(C)c(C)c1)CC2 (stereo not given) | . | . | 16.4µM | . | ? | /
COc1ccc(NC(=O)c2oc3ccccc3c2NC(=O)COc2ccc(F)cc2)c(OC)c1 | . | . | . | . | ? | /
O=c1cc(-c2ccccc2)n2c(SCc3ccc(Br)cc3)nnc2[nH]1 | . | . | . | . | . | /
CCn1nc(-c2ccccc2)c(-c2ccccc2)c(C(=O)Nc2ccccc2C#N)c1=O | . | . | 12µM | . | 18µM | /
